# From PubChem BioAssay (NCI)
# About 83,000 compounds went through this panel and 20% of them were active in at least one assay; those are over-represented in the sample as a whole.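 In brief: 96-well plates, 48 h treatment, single concentration, percent growth endpoint.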 A number with no mark means an inactive call. Active and inactive are the calls of the source. The calls were made as follows: active = growth percent below 10; inactive = the rest.
# Legend:
# Assay in all cases: NCI-60 one-dose screen, 48 h (100 = growth as untreated, 0 = no growth, -100 = all killed)
# Settings in all cases: 10 µM unless noted
# DU-145 prostate = test system: DU-145 prostate
# MALME-3M melanoma = test system: MALME-3M melanoma
# MDA-MB-231 breast = test system: MDA-MB-231 breast
# RXF 393 renal = test system: RXF 393 renal
# SF-268 CNS = test system: SF-268 CNS
# SF-295 CNS = test system: SF-295 CNS
# SF-539 CNS = test system: SF-539 CNS
# UACC-257 melanoma = test system: UACC-257 melanoma
# M14 melanoma = test system: M14 melanoma
SMILES,growth (DU-145 prostate),growth (MALME-3M melanoma),growth (MDA-MB-231 breast),growth (RXF 393 renal),growth (SF-268 CNS),growth (SF-295 CNS),growth (SF-539 CNS),growth (UACC-257 melanoma),growth (M14 melanoma)
CC1(C)NCCC[C@]2(C)[C@H]3CC[C@@H]4[C@H]5[C@H](C(=O)/C=C/c6ccco6)CC[C@]5(CO)CC[C@@]4(C)[C@]3(C)CC[C@@H]12,97.4%,78.7%,96.2%,89.2%,95.7%,113%,87.8%,91.9%,91.3%
Cc1cc2cc3ccc(N(C)C)cc3nc2cc1N,-50.3% (active),-5.97% (active),-18.4% (active),-38% (active),0.225% (active),2.71% (active),-4.96% (active),-1.21% (active),-13.4% (active)
O=C(/C=C/c1c(-c2ccc(Cl)cc2)nn(-c2ccccc2)c1C(F)(F)F)c1ccc(Cl)cc1,108%,104%,79.5%,88.4%,105%,96.5%,102%,104%,90.5%
N#CC1=C(N)Oc2c(cnn2-c2ccc([N+](=O)[O-])cc2[N+](=O)[O-])C1c1ccccc1 (stereo unspecified),114%,99.8%,105%,110%,102%,93.3%,98.2%,94.1%,95.3%
O=C(CSc1nc2ccccc2[nH]1)NCc1ccccc1,110%,109%,103%,101%,98%,102%,95.6%,100%,107%
C=C(C)[C@@H]1CC[C@]2(C(=O)N3CCN(C)CC3)CC[C@]3(C)[C@H](CC[C@@H]4[C@@]5(C)CC[C@H](O)C(C)(C)[C@@H]5CC[C@]43C)[C@@H]12,-57.3% (active),-73.1% (active),-63.4% (active),-91.6% (active),-74.8% (active),-86.9% (active),-74.3% (active),-88.5% (active),-86.4% (active)
COc1cc(NC(=O)CSc2nc3ccc(C)cc3c(=O)n2Cc2ccccc2)cc(OC)c1OC,80.7%,49.8%,35.5%,24.3%,69.1%,79.9%,11.8%,61.3%,65.6%
COc1ccc(-c2cnc3c(-c4cccc5ncccc45)cnn3c2)cc1,58.1%,15%,-1.88% (active),26.7%,19%,32.2%,30.8%,51.3%,76.8%
NC(=O)CSSCC(N)=O,104%,93.3%,109%,117%,97.9%,97.1%,102%,95.8%,93.2%
Cc1nc2ccc(Cl)cn2c1-c1nnc(SCc2ccc([N+](=O)[O-])cc2)o1,67.9%,31.6%,41.4%,-5.38% (active),46.1%,74.6%,20.8%,61.3%,70.3%
Oc1ccc(OCCOc2ccc(O)cc2)cc1,61.4%,62%,50.3%,71.7%,61%,32.7%,28%,83.8%,15.8%
CN1CCN(CCNc2nccc(-c3c(-c4cccc(O)c4)nc4sccn34)n2)S1(=O)=O,56.5%,-20% (active),24.3%,39.2%,85.6%,95.9%,79.9%,-10.6% (active),-4.02% (active)
NS(=O)(=O)c1ccc(CCN2C(=O)C=CC2=O)cc1,109%,102%,104%,111%,100%,102%,101%,101%,107%
COc1ccc(/C=C/c2nc(Nc3ccc(S(=O)(=O)Nc4nc(C)cc(C)n4)cc3)c3ccccc3n2)cc1,71.3%,89.6%,61.3%,94.3%,75.3%,63.8%,96.8%,78.6%,47.1%
C=C(C)[C@@H]1CC[C@]2(C(=O)N[C@H](CO)Cc3ccccc3)CC[C@]3(C)[C@H](CC[C@@H]4[C@@]5(C)CCCNC(C)(C)[C@@H]5CC[C@]43C)[C@@H]12,-87.4% (active),-82.9% (active),-87.1% (active),-91.5% (active),-81.2% (active),-91.8% (active),-87.7% (active),-88.8% (active),-90.2% (active)
Cn1c(-c2c(N)n(CCCN3CCOCC3)c3nc(C#N)c(C#N)nc23)nc2ccccc21,75.3%,48.4%,43.4%,51.2%,76.2%,110%,19.3%,67.8%,74.2%
O=C1Nc2ccc(F)cc2/C1=C\c1c(-c2ccccc2)nc2ccccn12,86.5%,67.5%,73.4%,50.8%,79.5%,57%,73.3%,90.7%,48.7%
N=C1C(c2nc3ccccc3s2)=C(O)CN1c1cc(Cl)cc(Cl)c1,86.6%,63.8%,66.4%,63.9%,173%,88.2%,46.9%,74.4%,69%
CCc1ccc(-c2cn3ccnc3c(-c3ccc4ncn(Cc5ccccc5)c4c3)n2)cc1,80.9%,115%,56.8%,69.3%,69.5%,48.8%,78.8%,103%,63.6%
Cc1ccc(-c2nc3ccccn3c2/C=C2/C(=O)Nc3cc(Cl)ccc32)cc1,65.5%,76.1%,76%,77.8%,63.3%,64.5%,79.7%,91.1%,80.4%
N#C/C(=C\c1cccc(C#N)c1)c1ccccc1,101%,98.9%,102%,108%,99%,99.5%,99.4%,99.2%,104%
C/C=C(\C)C(=O)NC1=CC[C@@]2(C)C(=CCC3C2CC[C@@]2(C)C3CC[C@@H]2C(C)N(C)C)C1=O (stereo partly specified),64.6%,-42.9% (active),34.8%,10.7%,10.4%,31.7%,-49% (active),2.46% (active),-32.1% (active)
O=C1Nc2ccccc2/C1=C\c1c(-c2ccccc2)nc2ccccn12,63.5%,43.6%,59.2%,26.8%,51.2%,24%,49.6%,87.6%,3.79% (active)
Cc1c(C)c([N+](=O)[O-])c(C)c([N+](=O)[O-])c1C,104%,111%,101%,108%,106%,97.6%,107%,105%,108%
CC[C@]12C=CCN3CC[C@@]4(c5cc(NC(=O)CCC(=O)O[C@H]6CC[C@H]7[C@@H]8CCC9=CC(=O)CC[C@@H]9[C@H]8CC[C@]67C)c(OC)cc5N(C)[C@H]4[C@@](O)(C(=O)OC)[C@@H]1OC(C)=O)[C@@H]32,82.2%,98.9%,68.5%,82.7%,74.4%,86.3%,94.8%,76.2%,77.1%
O=C(/C(=C/c1ccc([N+](=O)[O-])cc1)SCc1ccc(F)cc1)c1ccc(F)cc1,94.6%,88.8%,76.1%,97%,80.8%,93.2%,105%,108%,82.8%
COCc1cnccc1NC1CCCCCC1,108%,105%,101%,100%,101%,101%,101%,99.5%,94.2%
COc1ccc(/C=C/C(=O)Nc2cc(/C=C\c3cc(OC)c(OC)c(OC)c3)cc(OC)c2OC)cc1OC,53.2%,32.8%,52%,-5.89% (active),31.5%,4.33% (active),28.6%,50.7%,5.78% (active)
CC1(C)NCCC[C@]2(C)[C@H]3CC(=O)[C@H]4[C@@H]5C[C@](C)(CO)CC[C@]5(C)CC[C@@]4(C)[C@]3(C)CC[C@@H]12,96.4%,102%,118%,91.4%,85.3%,106%,91.2%,114%,92.6%
